Data as given in PubChem BioAssay (Tox21).
Where “and” joins values, the source holds several entries; their conditions need not be identical. Equal entries are not always repeated. Inconclusive results are not listed. A call without a number means that no potency is given here. Calls of active or inactive are those of the source. Calls follow the shape of the dose curve; as a rule, active = well fitted inhibition curve with a large enough effect in the repeat runs; inconclusive = weak or mixed curves; inactive = no such curve, though single readings can be large or run the other way.

Test: qHTS assay to identify small molecule antagonists of the thyroid receptor (TR) signaling pathway (AID 743065); also: nearly all actives have a fitted effect of over 55% in size
Conditions: GH3.TRE-Luc, T3-stimulated luciferase inhibition, 23.5 h; series mostly up to 70.3 µM
From the text: U.S. Tox21 Program National Center for Advancing Translational Sciences [NCATS] NIH Chemical Genomics Center [NCGC] U.S. Environmental Protection Agency [EPA] National Institutes of Environmental Health Sciences [NIEHS] National Toxicology Program [NTP] U.S. Food and Drug Administration [FDA] Tox21 Assay Overview: Thyroid receptor (TR), a nuclear hormone receptor, plays an important role in development, proliferation, differentiation, metabolism, brain function, and cardiovascular system. […] To profile the Tox21 10K compound library in TR signaling, a cell-based GH3-TRE-Luc assay (GH3.TRE-Luc cell line, developed by the laboratory of Dr. Albertinka J. Murk, Wageningen University) was used to measure the inhibition of TR. GH3 (rat pituitary tumor) cells stably expressing a TR activity sensor consisting of two TR response elements and a luciferase reporter gene.
Tox21 Assay Protocol Summary: GH3.TRE-Luc cells were dispensed at 1500 cells/4 uL/well into 1536-well white solid bottom plates using a Multidrop Combi dispenser (Thermo Fisher Scientific Inc., Waltham, MA). After the assay plates were incubated at 37 C for 4 hours, 23 nL of library compound or DMSO controls was transferred to the assay plates by a pintool station (Kalypsys, San Diego, CA), followed by addition of 1 ul of T3 (1 nM, final concentration in the wells) to stimulate TR transactivation. The assay plates were incubated at 37 C for 23.5 h, and then 1 uL of CellTiter-Fluor reagent (Promega, Madision, WI) of measuring cytotoxicity was added to each well using a Bioraptr Flying Reagent Dispenser (FRD) workstation (Beckman Coulter, Indianapolis, IN, USA). The plates were incubated at 37 C and 5% CO2 for additional 30 min, and fluorescence intensity was measured by a ViewLux plate reader (PerkinElmer, Shelton, CT). For measuring luciferase reporter gene activity, 4 uL of ONE-Glo Luciferase Assay reagent (Promega) was added to each well using a Bioraptr FRD (Beckman Coulter), followed by 30 min incubation at room temperature. The luminescence intensity of plates was recorded by a ViewLux plate reader (PerkinElmer, Shelton, CT).
Potency is read from the fitted curve at half-maximal effect.

Structure (SMILES)	Potency
CC(C)C[C@H](NC(=O)[C@@H](COC(C)(C)C)NC(=O)[C@H](Cc1ccc(O)cc1)NC(=O)[C@H](CO)NC(=O)[C@H](Cc1c[nH]c2ccccc12)NC(=O)[C@H](Cc1cnc[nH]1)NC(=O)[C@@H]1CCC(=O)N1)C(=O)N[C@@H](CCCN=C(N)N)C(=O)N1CCC[C@H]1C(=O)NNC(N)=O	inactive
O=C1CCC(c2ccccc2)(C2CCN(Cc3ccccc3)CC2)C(=O)N1 (stereo not given)	inactive
CCc1ncnc2cc(OC)c(OC)cc12	inactive
CCN(CC)C(=O)[C@]1(c2ccccc2)C[C@@H]1CN	inactive
NCCCC[C@H](NC(=O)[C@@H]1CCCN1C(=O)[C@@H]1CSSC[C@H](N)C(=O)N[C@@H](Cc2ccc(O)cc2)C(=O)N[C@@H](Cc2ccccc2)C(=O)N[C@@H](CCC(N)=O)C(=O)N[C@@H](CC(N)=O)C(=O)N1)C(=O)NCC(N)=O	inactive
CC1=C(/C=C/C(C)=C/C=C/C(C)=C\C(=O)O)C(C)(C)CCC1	68.8 µM (active)
CN[C@@H]1[C@@H](O[C@H]2O[C@H](CO)[C@@H](N)[C@H](O)[C@H]2O)O[C@H]2C[C@@H](N)[C@@H](O[C@H]3[C@H](O)[C@@H](O)[C@H](N)C[C@@H]3N)O[C@@H]2[C@@H]1O	inactive
CC(=O)N(C)C	inactive
COC(=O)C[C@](O)(CCCC(C)(C)O)C(=O)O[C@@H]1C(OC)=CC23CCCN2CCc2cc4c(cc2[C@H]13)OCO4 (stereo not given in full)	0.0376 µM (active)
OCl	inactive
CN1CCN(CCCN2c3ccccc3Sc3ccc(C(F)(F)F)cc32)CC1	9.44 µM (active)
OCCCNc1ccccc1	inactive
C=CCN1C(=O)C(CC(C)C)NC1=S (stereo not given)	inactive
Cc1c(N)nc([C@H](CC(N)=O)NC[C@H](N)C(N)=O)nc1C(=O)N[C@H](C(=O)N[C@H](C)[C@@H](O)[C@H](C)C(=O)N[C@H](C(=O)NCCc1nc(-c2nc(C(=O)NCCCCN=C(N)N)cs2)cs1)[C@@H](C)O)[C@@H](O[C@@H]1O[C@@H](CO)[C@@H](O)[C@H](O)[C@@H]1O[C@H]1O[C@H](CO)[C@@H](O)[C@H](OC(N)=O)[C@@H]1O)c1cnc[nH]1	3.76 µM (active) and 841 nM (active)
O=C1OC(O)C(C(Cl)Cl)=C1Cl (stereo not given)	22.4 µM (active)
O=C1c2ccccc2-c2n[nH]c3cccc1c23	11.9 µM (active)
CC(C)CCC[C@@H](C)[C@H]1CC[C@H]2[C@@H]3CC[C@@H]4C[C@H](O)CC[C@]4(C)[C@H]3CC[C@]12C	inactive
Cc1cccc(C)c1NC(=O)C1CCCCN1C (stereo not given)	inactive
Nc1nc(NC2CC2)c2ncn([C@@H]3C=C[C@@H](CO)C3)c2n1	inactive
Cc1cnc(C(=O)O)c[n+]1[O-]	inactive

Structure (SMILES)	Potency
CCC(C)(C)c1ccc(CC(C)CN2C[C@@H](C)O[C@@H](C)C2)cc1 (stereo not given in full)	11.9 µM (active)
CN(C)CCc1c[nH]c2ccc(Cn3cncn3)cc12	inactive
CC(C)c1ccc2sc3ccccc3c(=O)c2c1	inactive
CCOc1ccc(S(=O)(=O)O)c2cccnc12	inactive
CC[C@@H](C(=O)[C@@H](C)[C@@H](O)[C@H](C)CCc1ccc(C)c(O)c1C(=O)O)[C@H]1O[C@](CC)([C@H]2CC[C@](O)(CC)[C@H](C)O2)C[C@@H]1C	1.33 µM (active)
CCC(=O)OC(OP(=O)(CCCCc1ccccc1)CC(=O)N1C[C@H](C2CCCCC2)C[C@H]1C(=O)O)C(C)C (stereo not given in full)	inactive
FC(F)(F)COCC(F)(F)F	inactive
CCCCCCCCCCCCCCCCC(C(=O)O)C(O)(CC(=O)O)C(=O)O (stereo not given)	26.6 µM (active)
Cc1cc(N)c2ccccc2[n+]1CCCCCCCCCC[n+]1c(C)cc(N)c2ccccc21	11.4 µM (active)
C=CC[N+]1([C@H]2C[C@H]3[C@@H]4CC[C@H]5C[C@H](O)[C@@H](N6CCOCC6)C[C@]5(C)[C@H]4CC[C@]3(C)[C@H]2OC(C)=O)CCCC1	inactive
CC(=O)[C@]1(O)Cc2c(O)c3c(c(O)c2[C@@H](O[C@H]2C[C@H](N)[C@H](O)[C@H](C)O2)C1)C(=O)c1ccccc1C3=O	0.119 µM (active)
N=C(N)c1ccc(/C=C/c2ccc(C(=N)N)cc2O)cc1	inactive
CN1CCN(c2ccccc2/C=C2\SCCN(c3ccc(Cl)c(Cl)c3)C2=O)CC1	8.63 µM (active)
N=C(N)n1cccn1	inactive
CCN1\C(=C/C=C/C=C/c2sc3ccccc3[n+]2CC)Sc2ccccc21	2.37 µM (active) and 4.22 µM (active)
CCC[C@@H]1C[C@@H](C(=O)N[C@@H]([C@H]2O[C@H](SC)[C@H](OP(=O)(O)O)[C@@H](O)[C@H]2O)[C@H](C)Cl)N(C)C1	inactive
CC(C)c1ncc([N+](=O)[O-])n1C	inactive
O=C(Cn1cnnn1)N[C@@H]1C(=O)N2C(C(=O)O)=C(CSc3nncs3)CS[C@H]12	inactive
O=C1c2ccccc2C(=O)C1c1ccc(F)cc1	inactive
COc1cc2c(cc1O)CCN[C@]21CS[C@@H]2c3c(OC(C)=O)c(C)c4c(c3[C@H](COC1=O)N1[C@@H]2[C@H]2c3c(cc(C)c(OC)c3O)C[C@@H]([C@@H]1O)N2C)OCO4	1.9 nM (active) and 2.7 nM (active)
